Test results: PubChem BioAssay (EPA / NIEHS)
“And” between values parts separate entries of the source, which are not always exact repeats. Equal values may be shown once. The source made the active and inactive calls. The calls were made as follows: active = hit-call score of the fitted dose curve at least 0.9, where 1 is the maximum; inactive = score below 0.9.

The compounds below were run on TIMP metallopeptidase inhibitor 2 (TIMP2), TIMP2 (gene 7077) (assay: BSK_KF3CT_TIMP2: BioMAP Diversity Plus: KF3CT Assay for TIMP metallopeptidase inhibitor 2 (TIMP2) Biomarker Activity (AID 2283071)). Conditions: primary human keratinocytes with fibroblasts; actives raise or lower the signal.
Protocol: BSK_KF3CT is a cell-based, multiplexed-readout assay that uses keratinocytes and foreskin fibroblasts, a human skin primary cell co-culture, with measurements taken at 24 hours after chemical dosing in a 96-well plate.BSK_KF3CT_TIMP2 is an assay component measured in the BSK_KF3CT assay. It measures TIMP-2 antibody related to regulation of gene expression using ELISA technology.Data from the assay component BSK_KF3CT_TIMP2 was analyzed into 1 assay endpoint. This assay endpoint, BSK_KF3CT_TIMP2, was analyzed with bidirectional fitting relative to DMSO as the negative control and baseline of activity. Using a type of binding reporter, gain or loss-of-signal activity can be used to understand changes in the signaling as they relate to the gene TIMP2. Furthermore, this assay endpoint can be referred to as a primary readout, because this assay has produced multiple assay endpoints where this one serves a signaling function. To generalize the intended target to other relatable targets, this assay endpoint is annotated to the protease inhibitor intended target family, where the subfamily is metalloproteinase inhibitor.
The levels of cell surface (or secreted, indicated by the prefix "s") biomarker endpoints were measured by ELISA. Overt cytotoxicity to cells in confluent adherent cultures (all systems other than the BT system) was assessed by measuring total protein levels using sulforhodamine B (SRB) staining in parallel cultures at the time of biomarker measurements, indicated as SRB endpoints. For proliferation assays for adherent cell types, individual cell types are cultured at sub-confluence and relative cell numbers quantified by SRB staining at time points optimized for each system (48 h: 3C and CASM3C systems; 72 h: BT and HDF3CGF systems; 96 h: SAg system). SRB was performed by staining cells with 0.1% SRB after fixation with 10% TCA and reading wells at 560 nm.Viability and proliferation of PBMC (T cells) was quantified by Alamar Blue reduction for the SAg and BT systems. For PBMC viability (referred to as PBMC Cytotoxicity within the assay endpoint names), cells were plated (75,000/well in a 96-well plate) and then chemical samples added for 1 h before addition of activators, SEB and TSST-1 (20 ng/mL final concentration each). Cells were incubated for 90 h. Then, Alamar Blue (20 uL/well) (Invitrogen, Cat DAL1100) was added for 6 h, and the plates were read with a fluorescence microplate reader at 546/580 nm (excitation/emission). For PBMC proliferation, cells were plated and activated as above but incubated for only 16 h prior to addition of Alamar Blue. Plates were read after 6 h.

Row | Structure (SMILES) | AC50 | outcome
1 | CCCCCCCCCCCCOS(=O)(=O)O | 29.3 µM (active) | –
2 | COCN(COC)c1nc(N(COC)COC)nc(N(COC)COC)n1 | – | inactive
3 | COc1cccc(O)c1 | – | inactive
4 | CCCCCCCCCCCCCCC | – | inactive
5 | O=C(O)CCC(F)(F)C(F)(F)C(F)(F)C(F)(F)C(F)(F)C(F)(F)F | – | inactive
6 | CCC(C)c1ccccc1O (stereo not given) | – | inactive
7 | O=C1OC2(c3ccccc31)c1cc(I)c(O)c(I)c1Oc1c2cc(I)c(O)c1I | 2.44 µM (active) | –
8 | CCOC(=O)CN[C@@H](C(=O)N1CC[C@H]1C(=O)NCc1ccc(/C(N)=N/O)cc1)C1CCCCC1 | – | inactive
9 | O=C(c1ccccc1)c1ccccc1 | – | inactive
10 | C=COC(=O)C(C)(C)CCCCCC | 27.6 µM (active) | –
11 | O=C(CC(=O)C(F)(F)C(F)(F)C(F)(F)F)c1cccs1 | – | inactive
12 | CCCCc1oc2ccccc2c1C(=O)c1cc(I)c(OCCN(CC)CC)c(I)c1 | 8.7 µM (active) | –
13 | Clc1ccc(Nc2nnc(Cc3ccncc3)c3ccccc23)cc1 | 3.02 µM (active) | –
14 | Cc1cccc2c1ccc1ccccc12 | – | inactive
15 | CCCCC=O | – | inactive
16 | Oc1cc2ccccc2cc1O | – | inactive
17 | CCCCCc1ccc(O)cc1 | 10.4 µM (active) | –
18 | Oc1ccc(Cc2ccccc2O)cc1 | – | inactive
19 | N=C(N)c1ccc(OCCCCCOc2ccc(C(=N)N)cc2)cc1 | – | inactive
20 | Cc1ccc(N=Nc2c(O)ccc3ccccc23)c(C)c1 | 4.11 µM (active) | –

Row | Structure (SMILES) | AC50 | outcome
21 | O=P(O)(O)CCC(F)(F)C(F)(F)C(F)(F)C(F)(F)C(F)(F)C(F)(F)F | – | inactive
22 | CCCCC(CC)C(=O)O (stereo not given) | – | inactive
23 | O=C(NCc1ncc(C(F)(F)F)cc1Cl)c1c(Cl)cccc1Cl | – | inactive
24 | CCCCC(CC)C(=O)OCCOCCOCCOCCOC(=O)C(CC)CCCC (stereo not given) | – | inactive
25 | C=CC(=C)CC/C=C(\C)CCC=C(C)C | – | inactive
26 | O=P(O)(O)CCC(F)(F)C(F)(F)C(F)(F)C(F)(F)C(F)(F)C(F)(F)C(F)(F)C(F)(F)F | – | inactive
27 | C=CC(=O)OCCC(F)(F)C(F)(F)C(F)(F)C(F)(F)C(F)(F)C(F)(F)C(F)(F)C(F)(F)F | – | inactive
28 | O=C1NS(=O)(=O)c2ccccc21 | – | inactive
29 | O=S(=O)(O)C(F)(F)C(F)(F)C(F)(F)C(F)(F)C(F)(F)C(F)(F)C(F)(F)C(F)(F)C(F)(F)C(F)(F)F | – | inactive
30 | O=C(O)CCC(F)(F)C(F)(F)C(F)(F)C(F)(F)C(F)(F)F | – | inactive
31 | Cc1ccc(C(=O)c2ccccc2)cc1 | 30.3 µM (active) | –
32 | O=C(CCCN1CCC(O)(c2ccc(Cl)cc2)CC1)c1ccc(F)cc1 | – | inactive
33 | OCCN1CN(CCO)CN(CCO)C1 | – | inactive
34 | CN(C)CCOC(c1ccccc1)c1ccccc1 | – | inactive
35 | CCCCCCCCCCCCCCCCCC[N+](C)(C)Cc1ccccc1 | 3.25 µM (active) | –
36 | CS(=O)(=O)c1ccc([C@@H](CC2CCCC2)C(=O)Nc2cnccn2)cc1Cl | – | inactive
37 | CC1=NN(c2ccccc2)C(=O)C1 | – | inactive
38 | OCC(CO)(CBr)CBr | – | inactive
39 | COc1cc(OC)nc(NC(=O)NS(=O)(=O)Nc2ccccc2C(=O)N(C)C)n1 | – | inactive
40 | Oc1c(Cl)cc(Cl)cc1Sc1cc(Cl)cc(Cl)c1O | 1.96 µM (active) and 2.15 µM (active) | –
